A short description of the assay: probe aEGFR binding to arrayed compounds – biochemical, biotinylated probe, 635/667 nm fluorescence, primary screen (AID 1097).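 Further: probe is a biotinylated anti-EGFR antibody binding compounds printed on slides; score combines fluorescence near 667 nm and signal to noise of each spot.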 To be noted: small-molecule microarray, higher = more signal.
Molecule `CCOC(=O)C=Cc1cc(F)ccc1O` yielded a composite z-score of -0.233.

For `[N-]=[N+]=Nc1ccccc1[C@@H]1OC(c2ccc(OCCCO)cc2)=N[C@]1(Cc1ccccc1)C(=O)NCc1ccccc1`, the composite z-score is 0.454.

`Cc1ccccc1C(O)C1C=CC2C(=O)NC(=O)C2N1Nc1ccc(Cl)cc1Cl` (configuration not stated) showed a composite z-score of -0.125.

Molecule `COc1ccc([Si](C)(C)[C@H]2[C@H](CCO)O[C@@]3(C(=O)N(Cc4ccccc4)c4ccc(N5CCOC5=O)cc43)[C@@H]2C)cc1` had a composite z-score of -0.0152.

In turn, `COCC1C2CC[C@H]3C(OCc4ccc(OC)cc4)OC[C@]4(C)[C@H]3C2=C(CN4C(=O)OC(C)(C)C)[C@H](C)C1COC` (some centres not stated) registered a composite z-score of -0.0656.

Molecule `COCCOC(=O)N1C(=O)[C@@]2(c3cc(C#CC4(O)CCCCCC4)ccc31)[C@H](C(=O)N1CCN(c3ncccn3)CC1)[C@H]1C(=O)O[C@H](c3ccccc3)[C@H](c3ccccc3)N1[C@@H]2c1ccccc1OCCO` showed a composite z-score of 0.0436.

In the case of `COc1ccc(C(=O)Nc2cccc(CN3C(=O)[C@@]4(O[C@@H](CC(=O)N(CCO)Cc5ccccc5)[C@H]([Si](C)(C)c5ccc(OC)cc5)[C@H]4C)c4ccccc43)c2)cc1`, the composite z-score is -0.201.

Molecule `COCCOC(=O)N1C(=O)[C@@]2(c3cc(C#CCNC(N)=O)ccc31)[C@H](c1ccc(O)cc1)N1[C@H](c3ccccc3)[C@H](c3ccccc3)OC(=O)[C@H]1[C@@H]2C(N)=O` registered a composite z-score of -0.406.

Take `O=C1C2C=CC(C(O)c3cccc(O)c3)N(Nc3ccccc3)C2C(=O)N1c1ccccc1` (configuration not stated): the composite z-score was -0.0416.

In the case of `COc1ccc([Si](C)(C)[C@@H]2[C@@H](CC(=O)N3Cc4ccccc4C[C@H]3CO)O[C@]3(C(=O)N(c4ccccc4)c4ccccc43)[C@H]2C)cc1`, the composite z-score is 0.13.

On to `COc1ccc(C(O)C2C=CC3C(=O)N(c4ccccc4)C(=O)C3N2Nc2ccccc2F)cc1` (configuration not stated), for which the composite z-score is -0.0678.

With `COCCOC(=O)N1C(=O)[C@@]2(c3cc(C#CCC(C(=O)OC)C(=O)OC)ccc31)[C@H](c1ccc(O)cc1)N1[C@H](c3ccccc3)[C@H](c3ccccc3)OC(=O)[C@H]1[C@@H]2C(=O)NC[C@H](O)c1ccccc1`, the composite z-score is 0.0153.

Consider `COCC(=C=CC[C@H](O)c1cccc(OCCO)c1)C[C@H](O)COCc1ccccc1`, for which the composite z-score is 0.0167.

Regarding `C=C(C)[C@@H]1CC=C(C(O)C2C=CC3C(=O)N(c4ccccc4)C(=O)C3N2Nc2ccc(C#N)cc2)CC1` (some centres not stated), the composite z-score was found to be 0.0717.

As for `COc1ccc(NC(=O)O[C@H]2[C@@H]3OC(=O)[C@H](Cc4cccc(Br)c4)C/C=C/C[C@@H](Cc4cccc(Br)c4)C(=O)O[C@H]3[C@@H](OC)O[C@@H]2CO)cc1`, the composite z-score was -0.067.

Regarding `C=C(/C(=C/C[C@H](OC(=O)c1ccncc1)c1cccc(OCCO)c1)c1cnc2ccccc2c1)C(C)C`, the composite z-score was -0.0578.

In turn, `CS(=O)(=O)CCOC(=O)C1=CC(CCCO)=CC(C2CC2)N(Cc2cccc(OC(F)(F)F)c2)C=C1C(=O)OCCS(C)(=O)=O` (configuration not stated) gave a composite z-score of -0.106.

For `NC(=O)[C@H]1[C@@H]2C(=O)O[C@@H](c3ccccc3)[C@@H](c3ccccc3)N2[C@@H](c2ccc(O)cc2)[C@]12C(=O)Nc1ccc(C#CC3=CCCCC3)cc12`, the composite z-score is -0.186.

For the molecule `[N-]=[N+]=NCc1ccccc1[C@@H]1OC(c2ccc(OCCCO)cc2)=N[C@]1(Cc1ccccc1)C(=O)NCCN1CCOCC1`, the composite z-score came out at 0.591.

On to `COc1cc(C(O)C2C=CC3C(=O)N(Cc4ccccc4)C(=O)C3N2n2cnnc2)cc(OC)c1OC` (configuration not stated), for which the composite z-score is 0.298.

For `C=CCN1C(=O)[C@@]2(O[C@@H](CCO)[C@H]([Si](C)(C)c3ccc(OC)cc3)[C@H]2C)c2cc(N3CCOC3=O)ccc21`, the composite z-score is -0.134.

As for `CC(C)[C@H]1NC(=O)[C@@]23C(=O)N[C@@H](Cc4ccccc4)C2[C@H](C)[C@@]2(C)O[C@H]2C3/C=C/C/C=C\CNC(=O)[C@H](Cc2ccccc2)NC1=O` (some centres not stated), the composite z-score came out at 0.0354.

Consider `O=C1C2C=CC(C(O)c3ccco3)N(Nc3ccccc3)C2C(=O)N1c1ccccc1` (configuration not stated), for which the composite z-score is -0.192.

`CC(C)C[C@@H]1NC(=O)[C@@]23C(=O)N[C@@H](Cc4ccccc4)C2[C@H](C)[C@@]2(C)O[C@H]2C3/C=C/C/C=C\CNC(=O)[C@@H](C)NC1=O` (some centres not stated) displayed a composite z-score of -0.131.

Take `CCN(CC)c1ccc(N2CC=CC34O[C@@H]5/C=C\CCC(C)OC(=O)C5[C@H]3C(=O)N(C(C)CO)[C@@H]4C2=O)cc1` (some centres not stated): the composite z-score is -0.206.

`CO[C@H]1O[C@H](CO)[C@@H](OC(=O)c2ccc(Br)cc2)[C@@H]2OC(=O)[C@H](Cc3ccccc3)C/C=C/C[C@@H](Cc3ccccc3)C(=O)O[C@@H]12` showed a composite z-score of -0.176.

In turn, `CC(C)C(CO)N1C(=O)[C@@H]2[C@H]3C(=O)OCC=C[C@H]3OC23C=CCN(C(C)(C)C)C(=O)[C@@H]13` (some centres not stated) gave a composite z-score of -0.144.
